Experimental data reported in PubChem BioAssay AID1159580 (chemical genetic matrix, 2015).
Hit rate of the full screen: of about 5,500 compounds, about 2,000 (36%) were called active. Not shown: some 18% with an inconclusive outcome. Cut-off read from the data, not from the text of the source: active = normalized growth mostly below about 0.91 (no sharp cut-off); inconclusive = no clear call, values can overlap the other calls; inactive = mostly above about 0.92. This is one part of the list.

Assay: chemical genetic growth profiling, strain panel (AID 1159580);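 note: tested at 20 µM; growth read once vehicle control cultures reached saturation at 30 °C; 1 = growth at the plate median or of vehicle wells; lower values mean less growth of the strain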
Details: growth OD

Measured: normalized growth

CCNc1nc(Cl)nc(NCC)n1
inactive: S. cerevisiae deletion strains, locus YJR043C, strain POL32, hits give low values 0.939 | S. cerevisiae deletion strains, locus YJR075W, strain HOC1, hits give low values 0.998 | S. cerevisiae deletion strains, locus YKL009W, strain mrt4, hits give low values 1.01 | S. cerevisiae deletion strains, locus YKL068W, hits give low values 0.995 | S. cerevisiae deletion strains, locus YKL085W, strain MDH1 (second series), hits give low values 1 | S. cerevisiae deletion strains, locus YKL085W, strain MDH1, hits give low values 1 | S. cerevisiae deletion strains, locus YKL160W, strain elf1, hits give low values 1 | S. cerevisiae deletion strains, locus YKL190W, strain CNB1, hits give low values 1 | S. cerevisiae deletion strains, locus YKR001C, strain vps1, hits give low values 1.02 | S. cerevisiae deletion strains, locus YKR026C, strain gcn3, hits give low values 0.985 | S. cerevisiae deletion strains, locus YKR091W, strain srl3, hits give low values 0.996 | S. cerevisiae deletion strains, locus YLL001W, strain dnm1, hits give low values 1 | S. cerevisiae deletion strains, locus YLL026W, hits give low values 0.981 | S. cerevisiae deletion strains, locus YLL041C, strain sdh2, hits give low values 0.992 | S. cerevisiae deletion strains, locus YLR027C, strain aat2, hits give low values 0.977 | S. cerevisiae deletion strains, locus YLR039C, strain RIC1, hits give low values 1 | S. cerevisiae deletion strains, locus YLR058C, strain SHM2, hits give low values 0.999 | S. cerevisiae deletion strains, locus YLR102C, strain apc9, hits give low values 1.01 | S. cerevisiae deletion strains, locus YLR221C, strain rsa3, hits give low values 0.987 | S. cerevisiae deletion strains, locus YLR258W, strain gsy2, hits give low values 0.989 | S. cerevisiae deletion strains, locus YLR262C, strain YPT6 (second series), hits give low values 0.992 | S. cerevisiae deletion strains, locus YLR262C, strain YPT6, hits give low values 0.997 | S. cerevisiae deletion strains, locus YLR268W, strain sec22, hits give low values 1 | S. cerevisiae deletion strains, locus YLR320W, strain mms22, hits give low values 0.986 | S. cerevisiae deletion strains, locus YLR330W, strain CHS5, hits give low values 0.994 | S. cerevisiae deletion strains, locus YLR342W, strain FKS1 (second series), hits give low values 0.995 | S. cerevisiae deletion strains, locus YLR342W, strain FKS1, hits give low values 0.991 | S. cerevisiae deletion strains, locus YLR357W, strain rsc2, hits give low values 0.953 | S. cerevisiae deletion strains, locus YLR370C, strain arc18, hits give low values 1.02 | S. cerevisiae deletion strains, locus YLR371W, strain rom2, hits give low values 1 | S. cerevisiae deletion strains, locus YLR384C, strain iki3, hits give low values 0.976 | S. cerevisiae deletion strains, locus YLR418C, strain cdc73, hits give low values 0.985 | S. cerevisiae deletion strains, locus YML016C, strain PPZ1, hits give low values 1 | S. cerevisiae deletion strains, locus YML032C, strain rad52, hits give low values 1.01 | S. cerevisiae deletion strains, locus YML120C, strain ndi1, hits give low values 1.03 | S. cerevisiae deletion strains, locus YML124C, strain tub3, hits give low values 1.01 | S. cerevisiae deletion strains, locus YMR058W, strain fet3, hits give low values 0.999 | S. cerevisiae deletion strains, locus YMR078C, strain ctf18, hits give low values 1.01 | S. cerevisiae deletion strains, locus YMR125W, strain sto1, hits give low values 0.99 | S. cerevisiae deletion strains, locus YMR129W, hits give low values 0.997 | S. cerevisiae deletion strains, locus YMR205C, strain PFK2, hits give low values 0.997 | S. cerevisiae deletion strains, locus YMR223W, strain ubp8, hits give low values 1.01 | S. cerevisiae deletion strains, locus YMR231W, strain pep5, hits give low values 0.995 | S. cerevisiae deletion strains, locus YMR263W, strain SAP30, hits give low values 1.01 | S. cerevisiae deletion strains, locus YMR307W, strain GAS1, hits give low values 1.06 | S. cerevisiae deletion strains, locus YNL067W, strain RPL9B, hits give low values 0.988 | S. cerevisiae deletion strains, locus YNL071W, strain lat1, hits give low values 0.998 | S. cerevisiae deletion strains, locus YNL128W, strain TEP1, hits give low values 0.997 | S. cerevisiae deletion strains, locus YNL153C, strain GIM3, hits give low values 0.985 | S. cerevisiae deletion strains, locus YNL209W, strain ssb2, hits give low values 0.992 | S. cerevisiae deletion strains, locus YNL233W, strain BNI4, hits give low values 1.01 | S. cerevisiae deletion strains, locus YNL248C, strain rpa49, hits give low values 0.989 | S. cerevisiae deletion strains, locus YNL250W, strain rad50, hits give low values 1.01 | S. cerevisiae deletion strains, locus YNL271C, strain bni1, hits give low values 1.01 | S. cerevisiae deletion strains, locus YNL298W, strain CLA4, hits give low values 1.02 | S. cerevisiae deletion strains, locus YNL307C, strain MCK1, hits give low values 1.01 | S. cerevisiae deletion strains, locus YNL322C, strain KRE1 (second series), hits give low values 0.997 | S. cerevisiae deletion strains, locus YNL322C, strain KRE1, hits give low values 0.996 | S. cerevisiae deletion strains, locus YNR049C, strain mso1, hits give low values 0.988 | S. cerevisiae deletion strains, locus YNR052C, strain pop2, hits give low values 1.02 | S. cerevisiae deletion strains, locus YOL006C, strain TOP1, hits give low values 1.04 | S. cerevisiae deletion strains, locus YOL012C, strain htz1 1.15 | S. cerevisiae deletion strains, locus YOL147C, strain pex11, hits give low values 1.01 | S. cerevisiae deletion strains, locus YOR001W, strain rrp6, hits give low values 0.982 | S. cerevisiae deletion strains, locus YOR061W, strain CKA2, hits give low values 0.994 | S. cerevisiae deletion strains, locus YOR069W, strain VPS5, hits give low values 1 | S. cerevisiae deletion strains, locus YOR070C, strain gyp1, hits give low values 0.983 | S. cerevisiae deletion strains, locus YOR080W, strain dia2, hits give low values 0.998 | S. cerevisiae deletion strains, locus YOR083W, strain WHI5, hits give low values 1.01 | S. cerevisiae deletion strains, locus YOR106W, strain vam3, hits give low values 1.01 | S. cerevisiae deletion strains, locus YOR136W, strain idh2, hits give low values 1 | S. cerevisiae deletion strains, locus YOR144C, strain elg1, hits give low values 1 | S. cerevisiae deletion strains, locus YOR184W, strain ser1, hits give low values 1.02 | S. cerevisiae deletion strains, locus YOR265W, strain rbl2, hits give low values 0.979 | S. cerevisiae deletion strains, locus YOR270C, strain vph1, hits give low values 1.02 | S. cerevisiae deletion strains, locus YOR290C, strain snf2, hits give low values 1.02 | S. cerevisiae deletion strains, locus YOR316C, strain cot1, hits give low values 1 | S. cerevisiae deletion strains, locus YPL051W, strain arl3, hits give low values 0.987 | S. cerevisiae deletion strains, locus YPL055C, strain LGE1, hits give low values 0.992 | S. cerevisiae deletion strains, locus YPL078C, strain atp4, hits give low values 1.03 | S. cerevisiae deletion strains, locus YPL106C, strain sse1, hits give low values 0.987 | S. cerevisiae deletion strains, locus YPL240C, strain hsp82, hits give low values 0.999 | S. cerevisiae deletion strains, locus YPL241C, strain CIN2, hits give low values 0.995 | S. cerevisiae deletion strains, locus YPR119W, strain clb2, hits give low values 0.998 | S. cerevisiae deletion strains, locus YPR141C, strain kar3, hits give low values 1 | S. cerevisiae deletion strains, locus YPR163C, strain tif3, hits give low values 1 | S. cerevisiae deletion strains, locus YPR167C, strain met16, hits give low values 0.996 | S. cerevisiae deletion strains, strain wtn01, hits give low values 1.01 | S. cerevisiae strains, strain wild type, hits give low values 0.997
